Data published in ChEMBL document CHEMBL3988442, “University of Dundee, Small-Polar-MMV Screening Library” (2021).
About 900 (1.7%) of roughly 53,000 compounds showed an effect of 50% or more. This is one part of a sample in which strong results are shown more often than they occur.

test system: Mycobacterium tuberculosis; experiment: Cornell - Phenotypic assay to identify agents that inhibit growth of Mycobacterium tuberculosis; format: functional; set-up: scale not given: direction of the effect not stated beside the values; settings: 10 mM as filed; unlikely as a test dose

Structure (SMILES)	Percent Effect [%]
N[C@H]1CC[C@@H](n2cc(C(=O)NC3CCc4ccccc4C3)nn2)CC1 (some centres undefined)	43.67
COC(=O)c1ccc(N2CCC(C(O)c3ccccc3)CC2)nn1 (centres undefined)	106
Cn1ccnc1-c1ccc(NCCC2COc3ccccc3O2)nn1 (centres undefined)	46.99
CN1CCCC(c2cncc(-c3cccc(C(F)(F)F)c3)n2)C1 (centres undefined)	51.88
CS(=O)(=O)N1CCOCC12CCN(Cc1ccc(F)cc1)CC2.O=C(O)C(F)(F)F	10.73
CCn1nc(C)c(CNC(=O)c2cn(CC3CCCO3)nn2)c1C (centres undefined)	-30.41
COc1ccccc1C(=O)N1CCC(Nc2ccc(C)nn2)CC1	2.292
Cc1cccc(CS(=O)(=O)c2nnc([C@@H](N)Cc3ccccc3)o2)c1.Cl	-11.8
CC(C)n1nccc1NC(=O)CN1CCc2sccc2C1	2.695
Cc1ccc(NC(=O)CS(=O)(=O)NC2CCC(C)CC2)nc1 (centres undefined)	59.09
CN(C)[C@@H]1CN(Cc2ccccc2O)C[C@H]1c1cn(C)c2ccccc12.Cl	107.3
Cl.c1csc(-c2noc(C3CCCNC3)n2)c1 (centres undefined)	9.745
Cc1ccc(C#N)c(N2CC(C)(C)[C@@](C)(O)C2)n1	10.2
O=C(O)C(F)(F)F.O=C(O)C(F)(F)F.c1nc(CN2CCC3(CC2)COCCN3CC2CC2)c[nH]1	14.15
CCOCC1CN(S(=O)(=O)Cc2ccccc2)Cc2nccn2C1 (centres undefined)	3.802
Cc1nc(Nc2nnc(C)s2)cc(C2CCCN2c2ccncc2)n1 (centres undefined)	-13.84
COCCC1(CNC(=O)Nc2ccc(-n3ccnn3)cc2)CCC1	75.09
Cc1cccc(CNC(Cc2ccsc2)c2nc(C)c(C)s2)n1.Cl (centres undefined)	47.96
Cc1nc(C)c(C(=O)N2CCc3nnc(C4CCCN4C)n3CC2)s1 (centres undefined)	53.89
O=S(=O)(Cc1ccccc1)NCCNc1ccc(-n2cccc2)nn1	12.63
CCOc1ccccc1C(=O)NCCC(O)c1ccoc1 (centres undefined)	22.79
CCC/N=c1/c(NC(=O)NCCCOC)c(O)oc2ccccc12	-33.59
NC(=O)N1CCCN(Cc2cc(F)cc(Br)c2)CC1	17.84
CCn1ncc(CN2CCC(c3ncc(Cl)cc3S(C)(=O)=O)CC2)c1C	50.49
CS(=O)(=O)N1CCC(OCCCc2ccccc2)C1 (centres undefined)	18.05
CN1CC(Nc2nc3c(cnn3C(C)(C)C)c(=O)[nH]2)CCC1=O (centres undefined)	12.63

Structure (SMILES)	Percent Effect [%]
COc1ccc(C(=O)N2CCOc3ccncc32)cc1	9.514
COc1ccc2[nH]cc(-c3ccnc(N4CCC(C)CC4)n3)c2c1	24.84
Cn1cncc1CN1CCCC1c1cncc(Oc2ccc(Cl)cc2)n1 (centres undefined)	-20.26
Cc1csc(CN2CCC[C@]3(C[C@H](OCC4CC4)CO3)C2)n1	14.79
CCC(C)NC(=O)Cn1ccc2sc(C)cc2c1=O (centres undefined)	17.39
COCC(O)CN(C)c1ccnc2cc(Br)ccc12 (centres undefined)	6.843
Cc1cc(-c2ccnn2C)nc(C2CCN(S(C)(=O)=O)CC2)n1	31.8
CC(Cn1cccn1)NCc1nc(-c2cccs2)no1 (centres undefined)	28.55
CCNC(=O)[C@H]1CN(Cc2ccccc2)C[C@@H]1C(=O)c1ccccc1	41.32
CCCC(=O)N(CCN1CCOCC1)c1nc2c(OC)ccc(C)c2s1.Cl	-1.479
COCCNC(=O)Nc1ccc(C(=O)N2CCSCC2)cc1C	-6.31
Cc1cnn(CC2CCCN2C(=O)c2ccc3nnc(C)n3c2)c1 (centres undefined)	107.3
Cc1cc(C)n(CCNc2ncnc3c2NC(=O)CN3)n1	18.99
CC(=O)N[C@@H]1CN(c2nc(CO)cs2)C[C@H]1c1ccc(C)o1	3.039
O=C(CNc1cc(-n2cnnn2)ccc1F)NCc1ccccc1	76.98
CCOc1cccc2c1OCC(C(=O)NS(=O)(=O)Cc1ccccc1)=C2	106.8
O=C(O)C(F)(F)F.O=C1N(CC2CC2)CCC12CCN(Cc1ccoc1)CC2	-1.631
CC(C)n1ccc(-c2cc(C(=O)N3CCCC3)c3ccccn23)n1	40.75
CCC(=O)Nc1ccc(C(C)Nc2nc3c(cnn3C)c(=O)[nH]2)cc1 (centres undefined)	16.12
Cc1ccc(NCc2cccc3cn[nH]c23)cc1OC1CCOC1 (centres undefined)	50.19
Cc1cc2nc(O)c(O)nc2cc1S(=O)(=O)NC1CC1	1.29
CN(C)c1ccc(C2CCN(c3cnccn3)CC2)nc1	63.52
COCC(=O)N1C[C@@H]2OCCN(Cc3c(C)noc3C)[C@@H]2C1	-0.2298
CNc1cc(CCNC(=O)C2CCCC2)nc(-c2ccccn2)n1	52.1
COc1c(CNCC(O)c2ccccc2F)c(C(C)C)nn1C (centres undefined)	-39.06
Cc1cccnc1[C@H](C)Nc1nc(-c2cccnc2)nc2c1CNC2	56.46

Structure (SMILES)	Percent Effect [%]
CN(C)c1ncc(CN2CCCC(Nc3ccc4c(c3)OCCO4)C2)s1 (centres undefined)	37
COc1ccc(C2CC(=O)Nc3nc(N4CCOCC4)sc32)cc1 (centres undefined)	22.64
Cl.O=C(CCn1c(C(F)(F)F)cc2cccnc21)N1CCCC1	-14.31
Cc1ccc(-c2cc(N)c(=O)n(CC(=O)NC3CCCC3)n2)s1	-35.82
CC(Nc1cccc(COCc2ccco2)c1)C(=O)NC(N)=O (centres undefined)	25.61
Cn1ccc2c(NC(=O)Cn3ncc4c(c3=O)CCCC4)cccc21	50.09
O=C(CCn1cc(Cl)cn1)N1CCN(CC2CC2)[C@@H]2CS(=O)(=O)C[C@@H]21	-27.81
Clc1ccccc1-c1nc(CNC2CCc3ncnn3C2)co1 (centres undefined)	-41.84
Cc1nc(CCNC(=O)NCc2cccc(N(C)C)n2)cs1	-57.29
O=C(Nc1ccccc1OC1CCOC1)c1cc[nH]n1 (centres undefined)	-18.84
CCn1c(C)nnc1SCCn1cc(-c2nccs2)nn1	-8.266
O=C(NCCN1CCOCC1)Nc1cnc2cc(Cl)ccc2c1O	-4.322
COc1cc(NCc2ccncc2)c(-c2nn[nH]n2)cc1OC	96.19
O=c1cc(CN2CCCC2)nc2n1CCCN(CC1CC1)C2	-16.69
CCc1ncc2c(n1)CN(Cc1nc(-c3cccs3)no1)CC2	23.26
OCC1(Cc2ccc(Cl)cc2)CCN(Cc2ccccc2O)CC1	19.16
Cc1nc2c(c(NCc3cc4ccccc4s3)n1)CCNCC2	31.59
COC1(CNC(=O)CCCc2ccccc2)CCSC1 (centres undefined)	-5.448
CC(Cc1ccco1)NS(=O)(=O)N1CCCCCC1 (centres undefined)	68.78
CN1CCCC(c2nnc3n2CCN(S(=O)(=O)c2ccccc2Cl)C3)C1 (centres undefined)	2.1
Cc1cn2c(n1)CCC(NC(=O)Cn1cncn1)C2 (centres undefined)	-12.63
CC(=O)N1CCC(c2nc(C)cc(-c3ccccc3C(=O)O)n2)CC1	-42.06
NC(=O)N1CCc2ncc(CNC(=O)CC3CC3)n2CC1	-19.97
COc1ccc(N(c2ccc(OC)cc2)c2ccc(C(=O)O)s2)cc1	27.51
CCCC(C)(O)c1cc(C(N)=O)no1 (centres undefined)	45.9
COc1cccc(OC2CN(C(=O)c3ccoc3C)C2)c1	-6.916

Structure (SMILES)	Percent Effect [%]
O=S(=O)(c1ccccc1)N1CCC2(CCCN2Cc2cccc(F)c2)C1 (centres undefined)	5.302
Cc1cc(C)n(C2CCN(Cc3nc4ccccc4n3C)CC2)n1	18.24
COC(=O)c1ccn(CC(=O)Nc2nn(CC3CC3)c3ccccc23)n1	50.91
COc1ccc(CN(C)C(=O)NCc2c(C)cc(C)nc2OC)cc1	-10.68
Cc1ccccc1CC(=O)NCc1cnc(CC2CCN(C)CC2)cn1	48.16
COCCn1ccc2c(C(=O)NC(C)C)cccc21	10.53
c1cc(CN2CCC(Cc3noc(C4CC4)n3)CC2)c2c(c1)OCO2	11.43
COc1ccc(C2CN(c3ncccn3)CCN2C(C)=O)cc1 (centres undefined)	-24.16
c1cc(C2CCN(c3cnccn3)CC2)ncn1	5.379
COC(=O)N1CC2(CCNCC2)c2cc(Cl)ccc21.Cl	26.9
CCCN1C(=O)CC(N2CCN(c3ccc(F)cc3)CC2)C1=O (centres undefined)	-5.623
CCOCC(=O)Nc1nccn1Cc1ccc(Br)cc1	58.9
Cc1ccc(-c2cc(CN3CCCC(Cn4cncn4)C3)on2)cc1 (centres undefined)	8.833
Cn1nc(CN2CCCC2)c2c1CN(c1cnccn1)CC2.O=C(O)C(F)(F)F.O=C(O)C(F)(F)F	-1.06
O=C(NCc1ccncc1)N1CC(Cc2ccccc2F)C1	8.731
CNC(=O)c1coc(-c2csc(C)n2)c1	11.85
CN(C)S(=O)(=O)N1CCN(c2ccnc(N3CCCCC3)n2)CC1	38.93
CCN1Cc2cc3c(cc2NCCC1=O)OCO3	-32.17
Cn1ccnc1SCC(=O)NCc1ccc2c(c1)CCC(=O)N2	-11.99
Cc1nn(C)c(C)c1C1CCCN1CCCC#N (centres undefined)	-3.092
CCCn1nnnc1COc1ccc(C(=O)OC)cc1OC	7.789
Cc1ccc(-c2cc(N)c(=O)n(CC(=O)NC3CCCCC3)n2)s1	21.23
O=C(c1cc[nH]n1)N1CCOCC2(C1)CN(c1ccccc1)C(=O)CO2 (centres undefined)	56
CC1CCC(NS(=O)(=O)CC(=O)NC(C2CC2)C2CC2)CC1 (centres undefined)	-19.5
COCc1nc2cc(NCc3ccc(C)o3)ccc2o1	107.3
Cc1ncc2c(n1)CCCC2NC(=O)c1ccc(Cn2cccn2)cc1 (centres undefined)	-3.537
